# PubChem BioAssay AID1159580 (chemical genetic matrix, 2015)
# In all, about 5,500 compounds went through this assay and about 2,000 (36%) were called active. Inconclusive results (about 18%) are left out. This is one part of the list. A number with no mark means an inactive call. Rule as the data show it: active = normalized growth mostly below about 0.91 (no sharp cut-off); inconclusive = no clear call, values can overlap the other calls; inactive = mostly above about 0.92.
# Test: chemical genetic growth profiling, strain panel (AID 1159580);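 also: tested at 20 µM; growth read once vehicle control cultures reached saturation at 30 °C; 1 = growth at the plate median or of vehicle wells; lower values mean less growth of the strain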
# Details: S. cerevisiae deletion strains, growth OD
# [1] = locus YAL013W, strain DEP1, active compounds read low
# [2] = locus YBR229C, strain ROT2, active compounds read low
# [3] = locus YDL101C, strain DUN1, active compounds read low
# [4] = locus YDR150W, strain NUM1, active compounds read low
# [5] = locus YEL061C, strain CIN8, active compounds read low
# [6] = locus YGR078C, strain PAC10, active compounds read low
# [7] = locus YHR030C, strain SLT2, active compounds read low
# [8] = locus YHR087W, strain rtc3, active compounds read low
# [9] = locus YJR043C, strain POL32, active compounds read low
# [10] = locus YJR075W, strain HOC1, active compounds read low
# [11] = locus YLR039C, strain RIC1, active compounds read low
# [12] = locus YLR058C, strain SHM2 (second series), active compounds read low
# [13] = locus YLR085C, strain ARP6, active compounds read low
# [14] = locus YLR262C, strain YPT6, active compounds read low
# [15] = locus YML094W, strain GIM5, active compounds read low
# [16] = locus YMR219W, strain ESC1, active compounds read low
# [17] = locus YMR263W, strain SAP30, active compounds read low
# [18] = locus YNL153C, strain GIM3, active compounds read low
# [19] = locus YNL298W, strain CLA4 (second series), active compounds read low
# [20] = locus YNL322C, strain KRE1, active compounds read low
# [21] = locus YNR030W, strain Alg12, active compounds read low
# [22] = locus YOL006C, strain TOP1, active compounds read low
# [23] = locus YPL055C, strain LGE1, active compounds read low
# [24] = locus YPL241C, strain CIN2, active compounds read low
# [25] = locus YPR135W, strain CTF4, active compounds read low
compound,measurement,setting,value
Cc1ccc(NC(=S)NNC(C)(C)C)cc1,normalized growth,[1],0.991
same,normalized growth,[2],0.963
same,normalized growth,"locus YCL061C, strain MRC1, active compounds read low",0.972
same,normalized growth,[3],0.971
same,normalized growth,[4],0.898
same,normalized growth,[5],0.838 (active)
same,normalized growth,[6],0.997
same,normalized growth,[7],0.721
same,normalized growth,[8],1.01
same,normalized growth,[9],0.99
same,normalized growth,[10],1.06
same,normalized growth,[11],0.654 (active)
same,normalized growth,[12],1
same,normalized growth,[13],0.488 (active)
same,normalized growth,[14],0.795 (active)
same,normalized growth,[15],0.827 (active)
same,normalized growth,[16],1.01
same,normalized growth,[17],1.03
same,normalized growth,"locus YNL128W, strain TEP1, active compounds read low",0.94
same,normalized growth,[18],0.955
same,normalized growth,[19],0.675 (active)
same,normalized growth,[20],1.02
same,normalized growth,[21],0.787 (active)
same,normalized growth,[22],0.193 (active)
same,normalized growth,[23],0.894
same,normalized growth,[24],0.913
same,normalized growth,[25],0.646 (active)
COC(=O)c1sccc1OC(=O)c1c(F)cccc1F,normalized growth,[1],0.963
same,normalized growth,[2],0.974
same,normalized growth,[3],0.908
same,normalized growth,[4],0.939
same,normalized growth,[5],1.01
same,normalized growth,[6],0.955
same,normalized growth,[7],0.726
same,normalized growth,[8],1.02
same,normalized growth,[9],0.981
same,normalized growth,[10],0.97
same,normalized growth,"locus YKL190W, strain CNB1, active compounds read low",0.989
same,normalized growth,[11],0.841
same,normalized growth,[12],0.961
same,normalized growth,[13],0.891
same,normalized growth,[14],0.914
same,normalized growth,[15],0.981
same,normalized growth,[16],0.955
same,normalized growth,[17],0.974
same,normalized growth,"locus YMR307W, strain GAS1, active compounds read low",0.975
same,normalized growth,[18],0.99
same,normalized growth,[19],0.912
same,normalized growth,[20],0.96
same,normalized growth,[21],0.979
same,normalized growth,[22],0.884
same,normalized growth,[23],0.97
same,normalized growth,[24],0.926
same,normalized growth,[25],0.768
